# Experimental data: PubChem BioAssay; in the data active = activity above about 50%; inactive = the rest
# What was measured:
# [1] = molecular target: Tumor necrosis factor receptor superfamily member 10B (Homo sapiens) (UniProt O14763); assay: caspase-8 TRAIL sensitization, hit retest, confirmation, cell-based, NB7+caspase-8, with/without TRAIL, luminescence panel (AID 651596); conditions: NB7 neuroblastoma + caspase-8, TRAIL sensitization, luminescence viability, with TRAIL, mean of runs, at 10 µM, stronger effect = higher value
# Chain of Tumor necrosis factor receptor superfamily member 10B (Homo sapiens) (O14763 whole entry, looked up): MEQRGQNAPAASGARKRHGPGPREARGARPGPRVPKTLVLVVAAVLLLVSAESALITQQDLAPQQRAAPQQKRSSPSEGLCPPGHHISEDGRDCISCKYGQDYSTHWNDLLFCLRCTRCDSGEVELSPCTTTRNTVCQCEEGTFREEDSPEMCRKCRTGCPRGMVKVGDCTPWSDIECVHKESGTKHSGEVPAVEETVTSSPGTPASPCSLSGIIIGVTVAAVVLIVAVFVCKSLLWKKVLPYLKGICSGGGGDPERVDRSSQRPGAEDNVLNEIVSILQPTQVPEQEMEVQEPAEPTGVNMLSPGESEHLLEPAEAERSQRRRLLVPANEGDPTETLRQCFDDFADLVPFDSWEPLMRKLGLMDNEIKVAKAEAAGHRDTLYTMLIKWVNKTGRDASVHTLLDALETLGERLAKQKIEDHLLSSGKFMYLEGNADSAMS
# [2] = as above; conditions: NB7 neuroblastoma + caspase-8, without TRAIL, luminescence viability, without TRAIL, mean of runs, at 10 µM
# [3] = molecular target: Tumor necrosis factor receptor superfamily member 10B (Homo sapiens) (UniProt O14763); assay: TRAIL sensitizers in caspase-8 expressing neuroblastoma cells, dose response, NB7 cells plus caspase-8, luminescence, panel (AID 652002); conditions: NB7 neuroblastoma +caspase-8, TRAIL sensitization, luminescence viability, NB7+Caspase-8, with TRAIL, run 1; at 12.5 µM (top of the series)
# [4] = molecular target: Tumor necrosis factor receptor superfamily member 10B (Homo sapiens) (UniProt O14763); assay: as above; conditions: NB7 neuroblastoma +caspase-8, TRAIL sensitization, luminescence viability, NB7+Caspase-8, with TRAIL, run 2; at 12.5 µM (top of the series)
# [5] = as above; conditions: NB7 neuroblastoma +caspase-8, no TRAIL, compound-alone cytotoxicity counter-screen, luminescence viability, NB7+Caspase-8, run 1; at 12.5 µM (top of the series) unless noted
# [6] = as above; conditions: NB7 neuroblastoma +caspase-8, no TRAIL, compound-alone cytotoxicity counter-screen, luminescence viability, NB7+Caspase-8, run 2; at 12.5 µM (top of the series) unless noted
structure (smiles),measurement,setting,value
COc1ccc(-n2cc(C(=O)c3ccccc3O)cn2)cc1,activity,[1],39.1%
same,activity,[2],29.7%
Nc1ccccc1C=C1Cc2ccccc2C1=O,activity,[1],58.5%
same,activity,[2],50%
O=C(CCl)N(Cc1ccccc1)c1ccccc1,activity,[1],99%
same,activity,[2],98.9%
c1csc(-c2nnc(-c3ccc(N4CCOCC4)cc3)o2)c1,activity,[1],56.9%
same,activity,[2],54.2%
Cc1ccc(C(=O)Nc2ccc3c(c2)OCCO3)c(Cl)c1,activity,[1],92.3%
same,activity,[2],90.8%
Cc1cccc(CS(=O)(=O)c2ncc(Cl)c(C(=O)Nc3nnc(C(C)C)s3)n2)c1,activity,[1],93.5%
same,activity,[2],86.1%
COc1ccc(/C(N)=N/OC(=O)c2ccc3ccccc3c2)cc1OC,activity,[1],99%
same,activity,[2],98%
CCCCCCCCCCCCCCCC[N+](C)(C)CCl,activity,[1],96%
same,activity,[2],94.3%
COc1ccccc1OCCNC(=O)c1ccc2c(c1)OCCO2,activity,[1],41%
same,activity,[2],45.9%
C#Cc1ccc(NC(=O)C2(C)CCN2C(=O)C2(c3ccccc3)CCCC2)cc1 (stereo not given),activity,[1],91.3%
same,activity,[2],84.6%
O=C(Nc1nc2ccccc2[nH]1)c1ccc(OC(F)F)cc1,activity,[1],95.3%
same,activity,[2],94.6%
CCc1nnc(NC(=O)c2nc(S(=O)(=O)Cc3cccc(C)c3)ncc2Cl)s1,activity,[1],97.6%
same,activity,[2],90.3%
C(=C\c1nc2ccccc2[nH]1)/c1ccccc1,activity,[1],93.8%
same,activity,[2],93.6%
COC(=O)c1ccc(CCc2cc(O)c(Br)cc2O)cc1,activity,[1],15%
same,activity,[2],19.7%
COc1ccc(C2C(C(=O)N3CCN(c4ccccc4)CC3)c3ccccc3C(=O)N2C)cc1OC (stereo not given),activity,[1],71.8%
same,activity,[2],64.5%
COc1ccc(C2NN=C(c3ccc(C)cc3)S2)cc1 (stereo not given),activity,[1],51.8%
same,activity,[2],42.1%
O=C(Nc1ccccn1)c1ccc2c(=O)n3c(nc2c1)CCCCC3,activity,[1],50.4%
same,activity,[2],62.5%
Nc1c(N(CCC2=CCCCC2)C(=O)COc2ccc(F)cc2Cl)c(=O)[nH]c(=O)n1Cc1ccccc1,activity,[1],88.3%
same,activity,[2],79.4%
Cc1ccccc1C(=O)O/N=C(\N)Cc1cccs1,activity,[1],98%
same,activity,[2],96.6%
CSc1nnc(NC(=O)c2nc(S(=O)(=O)Cc3ccccc3F)ncc2Cl)s1,activity,[1],80.3%
same,activity,[2],58.1%
Cc1ccccc1C(=O)Nc1nnc(SCC(=O)NCc2ccco2)s1,activity,[1],61.1%
same,activity,[2],58.2%
O=C(Nc1ccccn1)c1ccc2c(c1)OCCO2,activity,[1],49.8%
same,activity,[2],47.5%
O=C(NC(=S)Nc1nc2ccccc2s1)c1ccco1,activity,[1],77.7%
same,activity,[2],64.4%
COc1ccc(C(=O)Nc2ccc3c(c2)OCCO3)cc1,activity,[1],77.6%
same,activity,[2],70%
O=C(N/N=C/c1ccc([N+](=O)[O-])o1)c1cc(-c2ccc(-c3ccccc3)cc2)nc2ccccc12,activity,[1],85.8%
same,activity,[2],89.3%
Cc1ccc(C(=O)N/N=C\c2cccc(OC(=O)c3cccc(F)c3)c2)cn1,activity,[1],37.2%
same,activity,[2],36.8%
Nc1nc(N)c2cc(CNc3ccc(Cl)c(Cl)c3)ccc2n1,activity,[1],85.2%
same,activity,[2],73.4%
CCc1cc2c(COC(=O)c3cc(S(=O)(=O)N4CCOCC4)ccc3F)cc(=O)oc2cc1O,activity,[1],77.3%
same,activity,[2],82.5%
N/C(=N\OC(=O)COc1ccc(Br)cc1Cl)c1ccccn1,activity,[1],38.2%
same,activity,[2],47.5%
CCC(=O)Nc1ccc(C(=O)Cn2ncc(Cl)c(Cl)c2=O)cc1,activity,[1],99.4%
same,activity,[2],99.3%
S=C(Nc1ccc(Cl)cc1)c1nc2ccccc2[nH]1,activity,[1],60.6%
same,activity,[2],65.9%
COc1ccc(Cn2c(SCc3ccc(C)cc3)nc3cc(OC)c(OC)cc3c2=N)cc1Cl,activity,[1],99%
same,activity,[2],99.3%
CN1CCc2c(sc(NC(=O)c3ccc([N+](=O)[O-])o3)c2C(N)=O)C1,activity,[1],9.5%
same,activity,[2],95.3%
CCN1CCN(CCNC(=O)c2ccc3c(c2)N(Cc2ccc(F)cc2)C(=O)/C(=C/c2ccccc2)S3)CC1,activity,[1],53.4%
same,activity,[2],80.5%
CN(C)S(=O)(=O)c1ccc(C(=O)Nc2nnc(SCC(=O)N3CCOCC3)s2)cc1,activity,[1],62.7%
same,activity,[2],66%
CCOc1ccc2nc(NC(=O)c3cccc(-c4cc5ccccc5oc4=O)c3)sc2c1,activity,[1],56.2%
same,activity,[2],31.1%
same,"activity, % sensitization",[3],-26.2%
same,"activity, % sensitization",[4],-15.7%
same,"activity, % sensitization",[5],-20.2%
same,"activity, % sensitization",[6],-25.4%
Cc1cc(NC(=O)C2CCCC2)nc2c1c(=O)oc1ccccc12,activity,[1],68.7%
same,activity,[2],50.2%
same,"activity, % sensitization",[3],15%
same,"activity, % sensitization",[4],-6.85%
same,"activity, % sensitization",[5],0.143%
same,"activity, % sensitization",[6],17.1%
O=C(Nc1ccc(C(=O)O)cc1)/C(=C\C=C\c1ccccc1)NC(=O)c1ccccc1Cl,activity,[1],63.6%
same,activity,[2],53.1%
same,"activity, % sensitization",[3],43.1%
same,"activity, % sensitization",[4],38.4%
same,"activity, % sensitization",[5],36.3%
same,"activity, % sensitization",[6],45.9%
Cn1nnc(NC(=O)c2ccc(C(C)(C)C)cc2)n1,activity,[1],58.1%
same,activity,[2],51.8%
same,"activity, % sensitization",[3],47.5%
same,"activity, % sensitization",[4],61.4%
same,"activity, % sensitization",[5],-4.98%
same,"activity, % sensitization",[6],39.7%
Fc1ccc(-c2cnn3c(-c4ccncc4)ccnc23)cc1,activity,[1],49.5%
same,activity,[2],48.7%
same,"activity, % sensitization",[3],-13.8%
same,"activity, % sensitization",[4],-2.37%
same,"activity, % sensitization",[5],13.2%
same,"activity, % sensitization",[6],-12.3%
